# Results filed as inconclusive are left out. The source made the active and inactive calls. How the source made its calls: active means hit-call score of the fitted dose curve at least 0.9, where 1 is the maximum; inconclusive means response in the unintended direction; inactive means score below 0.9.
# Test system: not listed separately
# Experiment: TOX21_p53_BLA_p5_viability: Viability Assessment in the Tox21 HCT-116 p53 Agonism Beta-lactamase Assay, Phase 5 (AID 2283600)
# Outline: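 Viability came from CellTiter-Glo ATP luminescence, read after 30 min at room temperature. Before this, HCT-116 p53-bla cells (4000/well) had 16 hours of compound exposure at 37C, with DMSO stocks diluted 217-fold on transfer.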
row,SMILES,outcome
1,Cc1cnc(C)c(C)n1,inactive
2,CC(C)c1ncc([N+](=O)[O-])n1C,inactive
3,CC(=O)NC[C@H]1CN(c2ccc(N3CCOCC3)c(F)c2)C(=O)O1,inactive
4,C[C@]12CC[C@@H]3c4ccc(OC(=O)c5ccccc5)cc4CC[C@H]3[C@@H]1CC[C@@H]2O,inactive
5,O=C(O)[C@H](O)c1ccccc1,inactive
6,CCOc1ccc(S(=O)(=O)O)c2cccnc12,inactive
7,C=CC(=O)[O-].C=CC(=O)[O-].[Zn+2],inactive
8,O=C(O)CP(=O)(O)O,inactive
9,CC(C)(C)C(=O)OCC(=O)[C@H]1CC[C@H]2[C@@H]3CCC4=CC(=O)CC[C@]4(C)[C@H]3CC[C@]12C,inactive
10,CCCCCC(N)=O,inactive
11,Cc1cc(=O)c(C(=O)N[C@@H](C(=O)N[C@@H]2C(=O)N3C(C(=O)O)=C(CSc4nnnn4C)CS[C@H]23)c2ccc(O)cc2)c[nH]1,inactive
12,O=[N+]([O-])c1ccc(Oc2ccc([N+](=O)[O-])cc2)cc1,inactive
13,CC(C)NC[C@@H](O)COc1cccc2ccccc12,inactive
14,CC(=O)c1ccc(Cl)c(Cl)c1Cl,inactive
15,CC1(C)Cc2cccc(N)c2O1,inactive

# Target: Cellular tumor antigen p53 (Homo sapiens) (UniProt P04637)
# Experiment: TOX21_p53_BLA_p4_ratio: Tox21 HCT-116 p53 Agonism Beta-lactamase Assay, Ratio, Phase 4 (AID 2283601)
# Outline: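 HCT116 cells carrying an inducible beta-lactamase reporter were plated at 4000 cells/well, rested 5 h, then exposed to compounds in DMSO (217-fold dilution) for 16 h at 37C. CCF4-AM substrate was loaded 2 h at room temperature; 460/530 nm emission ratio scored gain-of-signal versus DMSO.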
# Sequence of Cellular tumor antigen p53 (Homo sapiens) (P04637 whole entry, looked up): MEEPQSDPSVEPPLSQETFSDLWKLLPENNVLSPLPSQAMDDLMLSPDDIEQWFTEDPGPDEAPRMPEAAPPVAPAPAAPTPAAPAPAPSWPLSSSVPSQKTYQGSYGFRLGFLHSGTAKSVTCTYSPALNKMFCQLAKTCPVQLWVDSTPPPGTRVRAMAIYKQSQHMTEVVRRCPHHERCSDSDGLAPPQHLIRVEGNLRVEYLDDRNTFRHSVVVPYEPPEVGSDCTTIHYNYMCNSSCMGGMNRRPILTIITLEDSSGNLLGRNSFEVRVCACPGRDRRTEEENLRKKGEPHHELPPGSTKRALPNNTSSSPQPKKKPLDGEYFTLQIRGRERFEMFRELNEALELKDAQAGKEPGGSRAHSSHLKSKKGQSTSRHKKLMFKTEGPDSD
row,SMILES,outcome
1,CCOC(=O)CC(=O)C(=O)OCC,inactive
2,COc1ccc(/C=C/c2cc(OC)cc(=O)o2)cc1,inactive
3,C=Cc1ccccn1,inactive
4,Cc1ccc(O)c(N)c1,inactive
5,S=C(SSSSSSC(=S)N1CCCCC1)N1CCCCC1,inactive
6,CC(=O)NC[C@H]1CN(c2ccc(N3CCOCC3)c(F)c2)C(=O)O1,inactive
7,O=C(O)[C@H](O)c1ccccc1,inactive
8,COc1ccc(-c2cc(C(F)F)nn2-c2ccc(S(N)(=O)=O)cc2)cc1F,inactive
9,C[Si](Cl)(c1ccccc1)c1ccccc1,inactive
10,CN1CCOC(c2ccccc2)c2ccccc2C1 (centres undefined),inactive
11,CC1CCCC(=O)C1=O (centres undefined),inactive
12,CC(C)OC(=O)C(C(=O)OC(C)C)=C1SC=CS1,inactive
13,C=CC(=O)[O-].C=CC(=O)[O-].[Zn+2],inactive
14,O=C(O)CP(=O)(O)O,inactive
15,CC(C)(C)C(=O)OCC(=O)[C@H]1CC[C@H]2[C@@H]3CCC4=CC(=O)CC[C@]4(C)[C@H]3CC[C@]12C,inactive
16,CCCCCC(N)=O,inactive
17,OCl,inactive
18,C1CCCNCCC1,inactive
19,CCN(C)C(=O)Oc1cccc([C@H](C)N(C)C)c1,inactive
20,Cc1cc(=O)c(C(=O)N[C@@H](C(=O)N[C@@H]2C(=O)N3C(C(=O)O)=C(CSc4nnnn4C)CS[C@H]23)c2ccc(O)cc2)c[nH]1,inactive
21,CO[C@@]1(NC(=O)C2SC(=C(C(N)=O)C(=O)O)S2)C(=O)N2C(C(=O)O)=C(CSc3nnnn3C)CS[C@@H]21 (some centres undefined),inactive
22,CCOC(=O)CCC(=O)O[C@H]1[C@H](O[C@@H]2[C@@H](C)[C@H](O[C@H]3C[C@@](C)(OC)[C@@H](O)[C@H](C)O3)[C@@H](C)C(=O)O[C@H](CC)[C@@](C)(O)[C@H](O)[C@@H](C)C(=O)[C@H](C)C[C@@]2(C)O)O[C@H](C)C[C@@H]1N(C)C,inactive
23,CN1CCc2c(c3ccccc3n2Cc2ccccc2)C1,inactive
24,CC(C)NC[C@@H](O)COc1cccc2ccccc12,inactive

# — PubChem BioAssay (EPA / NIEHS)
